# In the supplement of paper PMC6555819:
# Experiments:
# Assay in all cases: PBM binding z-score (relative to random genomic background probes); higher = stronger binding; sequences stand for … in GC…GCGATTGACAGCGTAGAATGAAGG
# [1] = test system: FXR:RXRa (NR concentration 270 nM, RXRa partner concentration 90 nM)
# Outline: (§1)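 Ligand-free nuclear receptor dimers were bound for 1 h to custom Agilent 4×180K protein-binding microarrays. Detection used antibodies against each partner (one per run). Binding z-scores rest on regression-normalized fluorescence, with random background probes as the reference.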
# [2] = test system: LXRa:RXRa (NR concentration 270 nM, RXRa partner concentration 90 nM)
# Outline: as §1
# [3] = test system: LXRa homodimer (NR concentration 270 nM)
# Outline: as §1
# [4] = test system: LXRb:RXRa (NR concentration 270 nM, RXRa partner concentration 90 nM)
# Outline: as §1
# [5] = test system: LXRb homodimer (NR concentration 270 nM)
# Outline: as §1
# [6] = test system: PPARa:RXRa (NR concentration 270 nM, RXRa partner concentration 90 nM)
# Outline: as §1
# [7] = test system: PPARg:RXRa (NR concentration 180 nM, RXRa partner concentration 90 nM)
# Outline: as §1
# [8] = test system: PPARg:RXRa 270nM:90nM, anti-RXR (NR concentration 270 nM, RXRa partner concentration 90 nM)
# Outline: as §1
# [9] = test system: PPARg:RXRa 30nM:10nM, anti-RXR (NR concentration 30 nM, RXRa partner concentration 10 nM)
# Outline: as §1
# [10] = test system: PPARg:RXRa 90nM:30nM, anti-RXR (NR concentration 90 nM, RXRa partner concentration 30 nM)
# Outline: as §1
# [11] = test system: PPARg:RXRa DBDmut IVT, anti-RXR (DBD mutation: RXRa K156A/R161A, NR concentration 270 nM, RXRa partner concentration 90 nM)
# Outline: as §1
# [12] = test system: PPARg:RXRa IVT, anti-PPARg (NR concentration 270 nM, RXRa partner concentration 90 nM)
# Outline: as §1
# [13] = test system: PPARg DBDmut:RXRa IVT, anti-PPARg (DBD mutation: PPARg1 K132A/R137A, NR concentration 270 nM, RXRa partner concentration 90 nM)
# Outline: as §1
# [14] = test system: PPARg DBDmut IVT, anti-PPARg (DBD mutation: PPARg1 K132A/R137A, NR concentration 270 nM)
# Outline: as §1
# [15] = test system: PPARg homodimer (NR concentration 180 nM)
# Outline: as §1
# [16] = test system: PXR:RXRa (NR concentration 270 nM, RXRa partner concentration 90 nM)
# Outline: as §1
# [17] = test system: PXR homodimer (NR concentration 270 nM)
# Outline: as §1
# [18] = test system: RARa:RXR (NR concentration 270 nM, RXRa partner concentration 90 nM)
# Outline: as §1
# [19] = test system: RARa homodimer (NR concentration 270 nM)
# Outline: as §1
# [20] = test system: RARb:RXRa (NR concentration 270 nM, RXRa partner concentration 90 nM)
# Outline: as §1
Sequence,PBM binding z-score [1],PBM binding z-score [2],PBM binding z-score [3],PBM binding z-score [4],PBM binding z-score [5],PBM binding z-score [6],PBM binding z-score [7],PBM binding z-score [8],PBM binding z-score [9],PBM binding z-score [10],PBM binding z-score [11],PBM binding z-score [12],PBM binding z-score [13],PBM binding z-score [14],PBM binding z-score [15],PBM binding z-score [16],PBM binding z-score [17],PBM binding z-score [18],PBM binding z-score [19],PBM binding z-score [20]
TTACCAAGGTGAAGCTCGTTGATCCCTCTGTAGA,0.0851,-0.0821,-1.1,-0.274,-1.24,1.09,-0.0345,0.378,0.125,0.429,1.63,2.34,-0.257,-0.63,-0.515,-0.27,-0.88,0.172,-0.72,1.29
ATACCAAGGTGATCGTGAGGGCGTTGATACTAAC,0.788,0.233,-0.00704,0.447,-0.219,0.489,0.369,-0.183,-0.112,-0.238,0.642,0.871,0.129,1.25,0.383,1.29,0.775,0.85,0.505,0.796
TCTCGGAGGACACGAAGGTGAGAGCTTTCCAGAG,-0.0901,-0.338,-0.832,-0.756,-1.18,-0.0332,0.00837,0.718,1.9,0.958,1.32,0.688,-0.824,-1.52,-0.651,-0.315,-0.615,-0.0834,-0.906,1.69
CCTTACCGGTCACGAGGTTATAGCACGACGAGCG,2.69,3.04,2,2,0.699,2.85,2.12,2.07,0.437,1.06,1.09,2.32,0.31,0.533,2.18,1.92,0.733,2.66,1.45,3.73
CGTCCAAGGTAAAGGTCAGTGAAAGAGACTCGAA,3.41,3.38,0.618,3.01,-0.119,4.54,5.24,6.05,3.76,5.72,1.42,3.27,-0.427,-0.748,1.81,3.05,0.298,3.83,1.38,4.61
CCCAGTTGGTCAAGGTCACACACGCTATAGGTAC,4.07,4.03,2.72,3.8,0.738,4.18,3.3,3.56,1.14,2.57,1.74,3.31,2.05,0.443,4.04,4.46,3.52,4.63,2.32,4.24
CCGACTGGGGCAATGTTACCATAACGCACAGCCA,-0.585,-0.725,-0.195,-0.162,-1.01,0.11,1.21,0.645,-0.14,0.223,3.67,2.99,-0.638,-0.759,0.142,-0.771,-0.41,-0.456,0.0364,0.351
CCAGACAGGTGAGAATGTAACTCAGCCTCGATTA,-0.153,-0.116,-0.13,-0.00314,-0.187,0.0169,0.376,-0.212,-0.0571,-0.437,0.965,0.029,-1.25,0.0266,0.565,-0.276,0.0874,-0.141,1.11,0.234
ATATGTAGGTTAGCTGGGGTTATTCAGACTAGGC,1.74,3.29,0.848,2.56,1.44,3.94,4.22,3.82,1.45,2.9,6.78,6.18,3.12,2.79,1.88,4.02,0.969,3.11,1.26,1.38
CCTACAGGGCCAAAAAGGTCATTGATGCCGATAA,4.22,4.32,2.83,4.2,0.284,4.61,1.51,2.74,0.52,1.49,-0.0995,0.938,-1.38,-1.06,2.94,5.28,4.66,5.28,1.42,4.26
AGTCAACGTTCAGGACGAGGTAACGTAAAGCACG,-0.0969,-0.468,-0.628,-0.496,-0.581,-0.416,0.73,-0.278,-0.327,-0.0729,-0.667,-0.129,-0.279,-0.261,-0.431,-0.527,-0.514,0.104,-0.202,0.548
AATACAGGGTCACTAGGCCAAAGTAGGTACGAAT,6.51,4.99,1.08,4,1.01,6.26,8.6,6.83,4.18,6.09,4.25,6.12,1.52,1.47,2.51,3.27,0.193,4.17,0.959,4.31
ACTAGTTGGTCAGCTAAGGTCACACACAATTCGG,3.65,3.51,2.56,3.35,0.836,3.93,1.94,2.76,0.836,1.64,1.38,2.77,0.873,0.678,3.37,5.12,1.46,4.92,2.09,4
CCTAGCAGGCCAGGGTCGCTCAAGCATTTCGCTT,1.21,1.49,-0.612,1.26,-1.47,2.58,-0.528,0.271,-1.11,-0.71,-0.39,-0.535,-1.87,-2.27,-0.112,1.78,-0.439,1.84,-0.399,0.562
